Assay results from PubChem BioAssay AID624330 (Southern Research Specialized Biocontainment Screening …, 2012).
The whole screen tested about 340,000 compounds, of which about 2,100 (0.62%) were called active.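 Rule for the calls: active = first-screen hits whose inhibition reached a set limit at any dose in the follow-up dose series; inconclusive = inhibition above the set first-screen limit but never retested; inactive = the rest.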 The list is a sample of the results. Entries with a potency or affinity are not part of this list.

Molecular target: Rac GTPase-activating protein 1 (Homo sapiens) (UniProt Q9H0H5)
Sequence (Q9H0H5 whole entry, looked up): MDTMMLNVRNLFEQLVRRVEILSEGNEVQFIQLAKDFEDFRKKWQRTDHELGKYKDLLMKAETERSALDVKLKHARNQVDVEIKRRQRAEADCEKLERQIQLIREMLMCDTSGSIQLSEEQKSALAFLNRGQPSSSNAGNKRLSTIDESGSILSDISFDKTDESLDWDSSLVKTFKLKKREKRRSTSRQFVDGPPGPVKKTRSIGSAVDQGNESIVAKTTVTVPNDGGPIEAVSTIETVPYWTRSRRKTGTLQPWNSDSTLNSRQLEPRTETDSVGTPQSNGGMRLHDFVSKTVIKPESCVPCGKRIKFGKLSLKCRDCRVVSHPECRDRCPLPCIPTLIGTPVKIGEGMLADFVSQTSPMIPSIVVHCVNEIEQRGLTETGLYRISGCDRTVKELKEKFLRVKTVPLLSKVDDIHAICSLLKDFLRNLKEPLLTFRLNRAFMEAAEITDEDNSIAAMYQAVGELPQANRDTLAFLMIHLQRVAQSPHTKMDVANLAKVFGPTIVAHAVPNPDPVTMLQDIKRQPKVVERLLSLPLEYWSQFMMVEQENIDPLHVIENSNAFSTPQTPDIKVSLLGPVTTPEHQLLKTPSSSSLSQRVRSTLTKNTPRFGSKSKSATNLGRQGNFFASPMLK
Assay: MgcRacGAP GTPase-activating activity inhibitors, confirmation, biochemical, ADP Hunter fluorescence, primary and confirmatory (AID 624330);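 note: fluorescence reports GDP produced by GAP-driven GTP hydrolysis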
Details: MgcRacGAP-stimulated Rac1 GTP hydrolysis, at 30 µM, hits give high values, GST-tagged Rac1 F28L mutant substrate

inhibition, inactive:
CC(OC(=O)c1cc(=O)[nH]c2ccccc12)C(=O)N1C(C)CCCC1C (stereo not given) 3.29%, COc1ccccc1Nc1nnc(SCc2cc(=O)n3cc(C)ccc3n2)s1 10.9%, Cc1cc(C)n2nc(SCc3nc4ccccc4[nH]3)nc2n1 3.82%, C/C=C\C=C/C(=O)Nc1cccc(C2=NOC3(C2)C[C@@H](C(N)=O)N(C(=O)COc2ccc(Cl)cc2)C3)c1 (stereo not given in full) 7.01%, O=C(c1sc2ccccc2c1Cl)N1CCN(c2ncccn2)CC1 5.52%, Cc1nc(Nc2nc(CSc3ccc(Cl)cc3)cc(=O)[nH]2)nc2ccccc12 4.96%, O=C(COC(=O)C1CC(=O)N(c2ccccc2)C1)c1ccccc1 (stereo not given) 4.11%, O=C1C(=Cc2ccccc2O)SC(=S)N1CCCN1CCOCC1 14.5%, O=C(CCCN1C(=O)/C(=C/c2ccccc2Cl)SC1=S)NCCCN1CCOCC1 12.8%, CCN(CC)C(=S)Nc1ccc2nc3n(c(=O)c2c1)CCCCC3 3.47%, O=C(O)c1ccccc1C(=O)Nc1ccccn1 3.57%, O=C(Nc1ccccn1)c1cc2ccccc2cc1O 6.04%, OCCSc1c(F)c(SCCO)c(SCCO)c(F)c1SCCO -1.8%, Cn1c(=O)[nH]c(=O)c2c1nc(NCCc1ccccc1)n2CC(O)COc1ccccc1 (stereo not given) 4.54%, CCOC(=O)C1(CCOC)CCN(C/C=C/c2ccccc2OC)CC1 5.1%, COc1cccc(/C=N/NC(=O)CNC(=O)c2cccs2)c1O 9.63%, O=C(CNC(=O)c1ccco1)N/N=C/c1cc(Br)ccc1O 5.36%, COc1ccc(Br)cc1/C=N/NC(=O)CNC(=O)c1cccnc1 -12.5%, COc1cccc(/C=N/NC(=O)CNC(=O)c2cccnc2)c1O 5.08%, O=C(CNC(=O)c1ccncc1)N/N=C/c1cc(Br)ccc1O 3.51%, O=C(N/N=C/c1ccc(O)cc1O)c1ccncc1 31.7%, O=C(CNC(=O)c1cccs1)N/N=C/c1ccccc1[N+](=O)[O-] 3.27%, O=C(CNC(=O)c1ccco1)N/N=C/c1ccccc1[N+](=O)[O-] 16.6%, O=C1OC(COc2ccc(Br)cc2)CN1c1ccccc1 (stereo not given) 0.77%, Cc1ccc(OCc2nnc(SC(C)C(=O)O)n2Cc2ccccc2)cc1 (stereo not given) -1.5%, O=C(COC(=O)[C@@H]1CC(O)CN1S(=O)(=O)c1ccc2c(c1)OCCO2)Nc1ccccc1F (stereo not given in full) 1.86%, O=C(c1ccc(Cl)nc1)N1CCN(C/C=C/c2ccccc2)CC1 10.5%, O=C(CN1C(=O)NC2(CCc3ccccc32)C1=O)c1c[nH]c2ccccc12 (stereo not given) -3.1%, CN1CCN(C(c2cccc(Cl)c2)c2ccccc2Cl)CC1 (stereo not given) 7.6%, CC1(C)C(=O)N(c2ccccc2)C1c1ccccc1O (stereo not given) 3.93%, Oc1ccc(/C=N/NC(=S)Nc2cccnc2)c(O)c1O -102%, O=C(CCCCCNC(=O)c1ccccc1)N/N=C/c1ccccc1O 3.53%, Oc1ccc(C=NNC(=S)Nc2cccnc2)nc1 7.4%, Cc1cccc(OCC(=O)NCC(=O)N/N=C/c2ccc(O)cc2O)c1 18.5%, O=C(COc1ccccc1)NCC(=O)N/N=C/c1ccccc1 5.67%, O=C(CCCCCNC(=O)c1ccccc1)N/N=C/c1ccc(F)cc1 6.47%, FC(F)(F)c1cnc(COc2ccc(Cl)cc2Cl)c(Cl)c1 7.97%, COc1ccccc1-c1cc(C(=O)NCc2ccco2)no1 11.6%, CCN(C[C@H]1N[C@@](C)(C(=O)OC)[C@H]2C(=O)N(C)C(=O)[C@@H]12)C(=O)Nc1ccc(C(F)(F)F)cc1 4.98%, COCCn1c(SC(C(=O)Nc2cc(C)ccc2OC)c2ccccc2)nnc1-c1ccc(Cl)cc1 (stereo not given) 8.02%, CC(C)COP(=O)(OCC(C)C)C(O)c1ccc2c(c1)OCO2 (stereo not given) 2.18%, N#Cc1c(-c2ccccc2)ccn(Cc2ccc(Cl)cc2)c1=O 11.4%, COc1cc(CNC2CCCC2)cc(OC)c1 16.2%, COc1cc(CNC2CCCCC2OC)cc(OC)c1OC (stereo not given) 21.8%, Cc1ccc(C)c(N2CCN(C(=O)Cc3ccc(NC4=NC5CS(=O)(=O)CC5S4)cc3)CC2)c1 (stereo not given) 15.3%, O=C(CNc1ccccc1)N/N=C/c1ccc2c(c1)OCO2 1.14%, O=C(CNc1ccc2c(c1)OCO2)N/N=C\c1cn(Cc2ccccc2)c2ccccc12 9.72%, CCOC(=O)Cc1csc(SC(C)C(=O)NC2CCCCC2C)n1 (stereo not given) 10.4%, CC(=O)c1ccc(N2CCN(C(=O)c3noc4c3CSc3ccccc3-4)CC2)cc1 10.2%, O=S(=O)(NCC(c1cccnc1)N1CCN(c2ccc(F)cc2)CC1)c1cccs1 (stereo not given) 5.99%, c1ccc(CCn2nnnc2C(c2cccs2)N2CCOCC2)cc1 (stereo not given) 6.38%, COc1ccc(N2CCN(C(c3cccs3)C(C)NS(C)(=O)=O)CC2)cc1 (stereo not given) 27.8%, COc1ccc(N2CCN(C(c3ccccc3)c3nnnn3Cc3ccc(F)cc3)CC2)cc1 (stereo not given) 19%, c1ccc(Cn2nnnc2C(c2cccnc2)N2CCN(c3ccccc3)CC2)cc1 (stereo not given) 2.89%, O=S(=O)(NCC(c1cccnc1)N1CCN(c2ccccc2)CC1)c1cccs1 (stereo not given) 2.98%, CCS(=O)(=O)NC(C)C(c1cccs1)N1CCN(c2ccc(F)cc2)CC1 (stereo not given) 8.25%, Fc1ccc(N2CCN(C(c3cccs3)c3nnnn3CCc3ccccc3)CC2)cc1 (stereo not given) -2.42%, CC1CCCC(NC(=O)CN2C(=O)NC(C)(c3ccccc3)C2=O)C1C (stereo not given) 2.02%, O=C(N/N=C/c1ccoc1)c1ccc([N+](=O)[O-])cc1 3.91%, COc1cccc2cc(C(=O)N3CC(C)OC(C)C3)c(=O)oc12 (stereo not given) 5.05%
